# Measured values: PubChem BioAssay (NCATS)
# Inconclusive results are not listed. Unmarked numbers belong to inactive results. Calls come from the whole dose curve.
# Experiment: Validation screen for inhibitors of Lassa infection (AID 463096)
# Details: Lassa virus infection, cell-based; series mostly up to 46.1 µM; activity change, negative = inhibition: at the top concentration
# % is set by controls: 0 for no effect and ±100 for the full control effect.
row,SMILES,"activity change, negative = inhibition [%]"
1,Cc1ccccc1N1CCN(S(=O)(=O)C[C@]23CCC(CC2NC(=O)[C@@H](N)CCS(C)(=O)=O)C3(C)C)CC1 (some centres undefined),15.3
2,CC#C[C@]1(O)CC[C@H]2C3CCC4=CC(=O)CCC4=C3[C@@H](c3ccc(N(C)C)cc3)C[C@@]21C (some centres undefined),-33.2
3,CN1C(=O)CCC1c1cccnc1 (centres undefined),1.28
4,CN1C2CC(OC(=O)C(CO)c3ccccc3)CC1C1OC12 (centres undefined),17
5,C[C@H]1c2cccc(O)c2C(O)=C2C(=O)[C@]3(O)C(O)=C(C(N)=O)C(=O)C(N(C)C)[C@@H]3[C@@H](O)C21 (some centres undefined),-4.39
6,C[C@]12CCC(=O)C=C1CC[C@@H]1C2[C@@H](O)C[C@@]2(C)[C@H]1CC[C@]2(O)C(=O)CO (some centres undefined),2.56
7,CSc1nc(N)c2ncn([C@@H]3O[C@H](COP(=O)(O)OP(=O)(O)O)[C@H](O)[C@H]3O)c2n1,-5.7
8,NC(=S)NCCCC(N)C(=O)O (centres undefined),3.27
9,OC[C@H]1O[C@@H](n2cnc3c(NC4CCCC4)ncnc32)[C@H](O)[C@H]1O,-5.39
10,Nc1nc(SCc2ccc([N+](=O)[O-])cc2)c2ncn([C@@H]3O[C@H](CO)[C@H](O)[C@H]3O)c2n1,15.2
11,Nc1nc(Cl)nc2c1ncn2[C@@H]1O[C@H](COP(=O)(O)OP(=O)(O)OP(=O)(O)O)[C@H](O)[C@H]1O,-15.6
12,O=C(NCCNCC(O)COc1ccc(O)cc1)N1CCOCC1 (centres undefined),-0.91
13,Nc1ncnc2c1ncn2[C@@H]1O[C@H](COP(=O)(O)OP(=O)(O)OP(=O)(O)OP(=O)(O)OC[C@@H]2O[C@H](n3cnc4c(N)ncnc43)[C@@H](O)[C@@H]2O)[C@H](O)[C@H]1O,22.1
14,CC(C)C1NC(=O)[C@H](CCCCN)NC(=O)[C@@H](Cc2c[nH]c3ccccc23)NC(=O)[C@H](Cc2ccc(O)cc2)NC(=O)[C@H](C)N(C)C(=O)[C@H](Cc2ccccc2)NC1=O (some centres undefined),44.8
15,Cc1ccc(OCC(O)C(C)NC(C)C)c2c1CCC2 (centres undefined),-36.8
16,CC(=O)[C@@]1(O)CC[C@H]2C3CCC4=CC(=O)CC[C@]4(C)C3CC[C@@]21C (some centres undefined),-7.86
17,C[C@]12C[C@H](O)C3[C@@H](CCC4=CC(=O)CC[C@@]43C)[C@@H]1CC[C@@H]2C(=O)CO (some centres undefined),-17.1
18,[N-]=[N+]=Nc1ccc(C(=O)CSC[C@H](NC(=O)CC[C@H](N)C(=O)O)C(=O)NCC(=O)O)cc1,-15.9
19,Nc1nc2c(nc(Br)n2C2O[C@H]3COP(=O)(O)O[C@@H]3C2O)c(=O)[nH]1 (some centres undefined),8.1
20,Nc1ncnc2c1nc(Br)n2C1O[C@H]2COP(=O)(O)O[C@@H]2C1O (some centres undefined),-12.4
21,CCCCC#Cc1nc(N)c2ncn([C@@H]3O[C@H](C(=O)NCC)[C@@H](O)[C@H]3O)c2n1,6.24
22,CN1CCc2c(cc(O)c(O)c2Cl)C(c2cccc(Cl)c2)C1 (centres undefined),-0.316
23,C/C=C1\C(=O)CC2C3CCC4=CC(=O)CC[C@]4(C)C3CC[C@]12C (some centres undefined),-34.6
24,C#C[C@]1(O)CC[C@H]2C3CCC4=Cc5oncc5CC4(C)C3CCC21C (some centres undefined),-18
